Assay in all cases: DAPPL (digital affinity profiling via proximity ligation, sequencing); 10 mM Tris-HCl pH 7.5, 50 mM NaCl, 1 mM DTT, 4% glycerol, room temperature, 30 min; GST-TFs on glutathione beads, 16-mer random dsDNA library, 0.1% formaldehyde crosslink after washing; high values mean tight binding
The target in experiment [1] is T1, FLI1 (Homo sapiens, UniProt Q01543 1-452).
T1 sequence: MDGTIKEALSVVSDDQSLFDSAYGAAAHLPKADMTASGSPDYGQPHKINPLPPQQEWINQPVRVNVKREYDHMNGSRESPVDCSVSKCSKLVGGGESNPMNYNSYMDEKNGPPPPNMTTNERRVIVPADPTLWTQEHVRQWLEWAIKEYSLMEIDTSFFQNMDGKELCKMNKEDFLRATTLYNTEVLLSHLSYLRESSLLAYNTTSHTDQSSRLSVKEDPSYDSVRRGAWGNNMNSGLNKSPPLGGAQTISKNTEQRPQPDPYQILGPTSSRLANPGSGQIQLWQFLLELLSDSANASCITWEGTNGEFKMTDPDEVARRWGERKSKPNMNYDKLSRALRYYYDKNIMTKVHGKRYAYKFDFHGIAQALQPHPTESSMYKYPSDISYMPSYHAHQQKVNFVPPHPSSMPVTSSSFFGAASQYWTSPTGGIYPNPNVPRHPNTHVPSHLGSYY
Particulars: protein: recombinant; tags: N-terminal GST; dsDNA, one strand shown. Put shortly:
(§1)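 Sequencing on an Illumina NextSeq500 followed washing, crosslinking with 0.1% formaldehyde, proximity ligation (BsaI/T4 ligase, 1 h, 37 °C) and PCR amplification of pools that had been incubated for 30 min at room temperature with 200 nmole of a random double-stranded 16-mer DNA library in Tris/NaCl/DTT/glycerol buffer. Each pool held DNA-barcoded human transcription factors, expressed in yeast as GST fusions and captured on glutathione beads, plus a tag-only sample. Binding signal is a hexamer's read frequency for a factor divided by its frequency in the tag-only sample.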

In experiment [2] the target is T2, ELK1 (Homo sapiens, UniProt P19419 1-428).
T2 sequence: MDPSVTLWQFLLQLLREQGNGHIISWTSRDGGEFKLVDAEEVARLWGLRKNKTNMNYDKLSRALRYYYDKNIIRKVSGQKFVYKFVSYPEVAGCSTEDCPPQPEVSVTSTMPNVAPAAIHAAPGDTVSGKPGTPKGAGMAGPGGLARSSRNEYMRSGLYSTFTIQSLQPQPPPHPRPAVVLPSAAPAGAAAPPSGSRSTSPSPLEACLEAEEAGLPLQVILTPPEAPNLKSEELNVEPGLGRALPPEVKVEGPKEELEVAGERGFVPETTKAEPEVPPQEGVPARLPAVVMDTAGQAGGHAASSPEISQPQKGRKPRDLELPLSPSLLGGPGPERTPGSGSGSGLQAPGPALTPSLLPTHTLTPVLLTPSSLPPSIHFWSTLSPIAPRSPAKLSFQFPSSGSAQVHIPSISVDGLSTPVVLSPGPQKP
The conditions noted are these: protein: recombinant; tags: N-terminal GST; dsDNA, one strand shown. Summed up: as §1

The target in experiment [3] is T3, GABPA (Homo sapiens, UniProt Q06546 1-454).
T3 sequence: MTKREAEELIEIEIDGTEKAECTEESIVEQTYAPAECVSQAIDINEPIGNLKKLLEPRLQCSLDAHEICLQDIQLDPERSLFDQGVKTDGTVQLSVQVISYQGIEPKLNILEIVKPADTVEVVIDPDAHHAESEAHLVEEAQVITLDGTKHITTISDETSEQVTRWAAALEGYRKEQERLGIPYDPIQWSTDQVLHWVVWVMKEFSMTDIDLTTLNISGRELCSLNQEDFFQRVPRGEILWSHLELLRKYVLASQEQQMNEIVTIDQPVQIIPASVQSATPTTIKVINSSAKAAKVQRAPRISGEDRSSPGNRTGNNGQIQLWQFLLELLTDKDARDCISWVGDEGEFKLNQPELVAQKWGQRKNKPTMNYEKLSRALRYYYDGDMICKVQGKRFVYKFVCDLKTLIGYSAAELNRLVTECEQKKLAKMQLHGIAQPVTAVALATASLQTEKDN
The conditions noted are these: protein: recombinant; tags: N-terminal GST; dsDNA, one strand shown. Put shortly:
as §1

Experiment [4] concerns the target T4, ERG (Homo sapiens, UniProt P11308 1-479).
T4 sequence: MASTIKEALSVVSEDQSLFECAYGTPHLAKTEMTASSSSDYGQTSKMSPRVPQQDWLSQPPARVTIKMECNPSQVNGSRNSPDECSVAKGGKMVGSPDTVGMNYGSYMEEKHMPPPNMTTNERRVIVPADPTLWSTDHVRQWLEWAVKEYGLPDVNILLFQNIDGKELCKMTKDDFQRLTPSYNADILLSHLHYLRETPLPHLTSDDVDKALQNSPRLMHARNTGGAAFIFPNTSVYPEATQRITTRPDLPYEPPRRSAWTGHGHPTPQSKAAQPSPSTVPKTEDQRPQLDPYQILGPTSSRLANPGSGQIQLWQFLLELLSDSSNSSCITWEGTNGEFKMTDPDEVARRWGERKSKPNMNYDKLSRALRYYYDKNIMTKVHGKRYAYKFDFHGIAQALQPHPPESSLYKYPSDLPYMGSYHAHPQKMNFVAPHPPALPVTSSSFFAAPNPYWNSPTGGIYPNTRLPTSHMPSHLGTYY
The conditions noted are these: protein: recombinant; tags: N-terminal GST; dsDNA, one strand shown. Put shortly: as §1

Experiment [5] addresses ELF1 (Homo sapiens, UniProt P32519 1-619). The conditions noted are these: protein: recombinant; tags: N-terminal GST; dsDNA, one strand shown. Put shortly:
as §1

The target in experiment [6] is T5, EHF (Homo sapiens, UniProt Q9NZC4 1-300).
T5 sequence: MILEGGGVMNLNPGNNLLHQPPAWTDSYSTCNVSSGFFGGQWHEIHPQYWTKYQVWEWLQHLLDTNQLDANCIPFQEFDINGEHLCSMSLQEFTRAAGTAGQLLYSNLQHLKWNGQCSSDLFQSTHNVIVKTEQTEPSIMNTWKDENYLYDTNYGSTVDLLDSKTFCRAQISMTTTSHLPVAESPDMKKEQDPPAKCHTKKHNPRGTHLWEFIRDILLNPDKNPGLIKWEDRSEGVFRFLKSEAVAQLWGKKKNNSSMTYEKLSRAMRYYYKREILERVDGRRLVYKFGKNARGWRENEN
The conditions noted are these: protein: recombinant; tags: N-terminal GST; dsDNA, one strand shown. Put shortly: as §1

In experiment [7] the target is SPI1 (Homo sapiens, UniProt P17947 1-270). The conditions noted are these: protein: recombinant; tags: N-terminal GST; dsDNA, one strand shown. Put shortly:
as §1

Experiment [8] concerns the target T6, ELK3 (Homo sapiens, UniProt P41970 1-407).
T6 sequence: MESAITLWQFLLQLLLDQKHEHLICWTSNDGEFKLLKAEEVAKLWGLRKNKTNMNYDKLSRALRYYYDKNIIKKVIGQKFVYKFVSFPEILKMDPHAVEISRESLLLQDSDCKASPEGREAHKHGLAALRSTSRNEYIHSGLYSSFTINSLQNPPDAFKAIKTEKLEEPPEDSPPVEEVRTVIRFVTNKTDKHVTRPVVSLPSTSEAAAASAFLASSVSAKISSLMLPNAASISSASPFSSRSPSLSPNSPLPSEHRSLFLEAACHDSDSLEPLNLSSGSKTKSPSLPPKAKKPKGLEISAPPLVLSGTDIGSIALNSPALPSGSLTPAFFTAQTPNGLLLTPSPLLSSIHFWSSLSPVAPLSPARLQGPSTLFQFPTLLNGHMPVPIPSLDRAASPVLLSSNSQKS
Particulars: protein: recombinant; tags: N-terminal GST; dsDNA, one strand shown. Put shortly: as §1

Experiment [9] concerns the target T7, FEV (Homo sapiens, UniProt Q99581 1-238).
T7 sequence: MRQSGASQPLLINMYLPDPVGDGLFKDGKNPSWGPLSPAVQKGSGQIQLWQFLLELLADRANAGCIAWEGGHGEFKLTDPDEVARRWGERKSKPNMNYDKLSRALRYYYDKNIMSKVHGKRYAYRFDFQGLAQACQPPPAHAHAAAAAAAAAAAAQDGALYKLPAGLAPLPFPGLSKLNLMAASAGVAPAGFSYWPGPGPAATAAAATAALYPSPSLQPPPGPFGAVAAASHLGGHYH
Particulars: protein: recombinant; tags: N-terminal GST; dsDNA, one strand shown. Put shortly: as §1

In experiment [10] the target is ETV5 (Homo sapiens, UniProt P41161 1-510). Particulars: protein: recombinant; tags: N-terminal GST; dsDNA, one strand shown. Put shortly:
as §1

In experiment [11] the target is HSF1 (Homo sapiens, UniProt Q00613 1-529). The conditions noted are these: protein: recombinant; tags: N-terminal GST; chain copies: 3; dsDNA, one strand shown. Put shortly:
as §1

Experiment [12] concerns the target T8, SPIC (Homo sapiens, UniProt Q8N5J4 1-248).
T8 sequence: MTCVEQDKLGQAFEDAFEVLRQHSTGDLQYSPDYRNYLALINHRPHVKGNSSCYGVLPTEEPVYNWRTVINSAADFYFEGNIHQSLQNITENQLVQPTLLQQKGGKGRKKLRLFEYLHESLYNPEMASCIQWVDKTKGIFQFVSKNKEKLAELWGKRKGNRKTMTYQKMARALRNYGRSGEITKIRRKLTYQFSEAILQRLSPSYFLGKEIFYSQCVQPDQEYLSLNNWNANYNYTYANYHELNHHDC
Particulars: protein: recombinant; tags: N-terminal GST; dsDNA, one strand shown. Put shortly: as §1

Experiment [13] deals with ELF4 (Homo sapiens, UniProt Q99607 1-663). Particulars: protein: recombinant; tags: N-terminal GST; dsDNA, one strand shown. Put shortly: as §1
Experiment [14] concerns the target T9, ELK4 (Homo sapiens, UniProt P28324-2 1-405).
T9 sequence: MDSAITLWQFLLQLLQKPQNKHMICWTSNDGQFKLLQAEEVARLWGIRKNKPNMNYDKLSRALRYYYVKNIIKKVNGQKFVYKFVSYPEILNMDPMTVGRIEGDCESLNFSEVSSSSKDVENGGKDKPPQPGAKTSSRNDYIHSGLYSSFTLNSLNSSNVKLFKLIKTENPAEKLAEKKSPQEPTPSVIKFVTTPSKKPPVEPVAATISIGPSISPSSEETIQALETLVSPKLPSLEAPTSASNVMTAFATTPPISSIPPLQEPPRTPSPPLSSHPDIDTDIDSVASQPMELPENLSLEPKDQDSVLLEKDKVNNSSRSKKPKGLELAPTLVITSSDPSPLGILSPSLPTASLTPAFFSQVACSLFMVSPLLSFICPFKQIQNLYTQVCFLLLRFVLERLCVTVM
Particulars: protein: recombinant; tags: N-terminal GST; dsDNA, one strand shown. Summed up: as §1

Experiment [15] addresses T10, ETV2 (Homo sapiens, UniProt O00321 1-342).
T10 sequence: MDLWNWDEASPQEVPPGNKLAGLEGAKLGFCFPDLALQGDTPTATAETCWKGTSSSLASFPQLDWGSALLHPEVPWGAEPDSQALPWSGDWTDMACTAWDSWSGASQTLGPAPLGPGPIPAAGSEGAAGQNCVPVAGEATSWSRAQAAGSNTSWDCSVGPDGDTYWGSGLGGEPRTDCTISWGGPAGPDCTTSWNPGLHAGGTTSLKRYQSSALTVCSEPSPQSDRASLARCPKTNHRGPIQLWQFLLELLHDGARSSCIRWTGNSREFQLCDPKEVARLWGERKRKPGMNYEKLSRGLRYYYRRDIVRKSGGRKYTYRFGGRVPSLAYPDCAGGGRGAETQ
Particulars: protein: recombinant; tags: N-terminal GST; dsDNA, one strand shown. Summed up: as §1

The target of experiment [16] is T11, ELF3 (Homo sapiens, UniProt P78545 1-371).
T11 sequence: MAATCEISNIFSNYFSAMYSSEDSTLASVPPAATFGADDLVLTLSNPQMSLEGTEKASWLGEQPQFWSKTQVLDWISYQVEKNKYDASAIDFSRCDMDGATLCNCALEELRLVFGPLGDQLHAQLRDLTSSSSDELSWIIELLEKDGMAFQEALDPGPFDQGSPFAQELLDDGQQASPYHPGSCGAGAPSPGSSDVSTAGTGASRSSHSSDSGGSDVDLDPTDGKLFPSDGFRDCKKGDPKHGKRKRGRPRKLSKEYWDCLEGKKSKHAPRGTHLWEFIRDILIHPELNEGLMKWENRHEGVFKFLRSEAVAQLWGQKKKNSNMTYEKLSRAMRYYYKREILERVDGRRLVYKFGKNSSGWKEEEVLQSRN
The conditions noted are these: protein: recombinant; tags: N-terminal GST; dsDNA, one strand shown. Put shortly: as §1

Experiment [17] concerns the target ETV1 (Homo sapiens, UniProt P50549 1-477). Particulars: protein: recombinant; tags: N-terminal GST; dsDNA, one strand shown. Put shortly: as §1

ELF4, sequence (Q99607 whole entry): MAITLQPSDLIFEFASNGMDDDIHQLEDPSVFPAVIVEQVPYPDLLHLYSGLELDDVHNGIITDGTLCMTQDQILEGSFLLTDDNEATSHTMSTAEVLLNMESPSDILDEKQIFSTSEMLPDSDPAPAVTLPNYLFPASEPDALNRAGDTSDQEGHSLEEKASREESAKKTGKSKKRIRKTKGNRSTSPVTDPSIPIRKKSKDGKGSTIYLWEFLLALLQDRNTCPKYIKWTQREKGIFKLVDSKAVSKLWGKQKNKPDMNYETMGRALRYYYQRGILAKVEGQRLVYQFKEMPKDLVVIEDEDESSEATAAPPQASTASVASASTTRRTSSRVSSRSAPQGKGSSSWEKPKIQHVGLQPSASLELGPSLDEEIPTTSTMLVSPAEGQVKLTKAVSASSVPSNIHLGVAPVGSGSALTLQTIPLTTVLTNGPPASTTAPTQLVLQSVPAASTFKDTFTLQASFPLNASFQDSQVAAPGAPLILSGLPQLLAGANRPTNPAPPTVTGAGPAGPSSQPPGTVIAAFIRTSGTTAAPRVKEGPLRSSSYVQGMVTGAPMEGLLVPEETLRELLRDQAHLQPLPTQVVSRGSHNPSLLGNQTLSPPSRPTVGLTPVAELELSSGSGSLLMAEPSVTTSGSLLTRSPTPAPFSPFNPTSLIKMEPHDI
ETV1, sequence (P50549 whole entry): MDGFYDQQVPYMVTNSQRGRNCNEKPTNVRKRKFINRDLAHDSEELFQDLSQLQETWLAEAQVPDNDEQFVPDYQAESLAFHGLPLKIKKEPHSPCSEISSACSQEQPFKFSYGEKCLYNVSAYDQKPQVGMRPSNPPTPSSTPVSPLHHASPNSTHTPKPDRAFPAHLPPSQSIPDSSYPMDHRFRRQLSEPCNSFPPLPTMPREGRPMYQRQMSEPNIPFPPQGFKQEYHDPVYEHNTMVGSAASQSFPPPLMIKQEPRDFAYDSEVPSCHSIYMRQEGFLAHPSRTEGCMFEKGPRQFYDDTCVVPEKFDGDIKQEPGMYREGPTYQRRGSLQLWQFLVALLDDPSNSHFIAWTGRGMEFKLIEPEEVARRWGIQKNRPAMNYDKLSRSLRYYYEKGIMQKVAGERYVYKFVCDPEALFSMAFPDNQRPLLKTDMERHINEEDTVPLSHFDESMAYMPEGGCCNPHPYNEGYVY
ELF1, sequence (P32519 whole entry): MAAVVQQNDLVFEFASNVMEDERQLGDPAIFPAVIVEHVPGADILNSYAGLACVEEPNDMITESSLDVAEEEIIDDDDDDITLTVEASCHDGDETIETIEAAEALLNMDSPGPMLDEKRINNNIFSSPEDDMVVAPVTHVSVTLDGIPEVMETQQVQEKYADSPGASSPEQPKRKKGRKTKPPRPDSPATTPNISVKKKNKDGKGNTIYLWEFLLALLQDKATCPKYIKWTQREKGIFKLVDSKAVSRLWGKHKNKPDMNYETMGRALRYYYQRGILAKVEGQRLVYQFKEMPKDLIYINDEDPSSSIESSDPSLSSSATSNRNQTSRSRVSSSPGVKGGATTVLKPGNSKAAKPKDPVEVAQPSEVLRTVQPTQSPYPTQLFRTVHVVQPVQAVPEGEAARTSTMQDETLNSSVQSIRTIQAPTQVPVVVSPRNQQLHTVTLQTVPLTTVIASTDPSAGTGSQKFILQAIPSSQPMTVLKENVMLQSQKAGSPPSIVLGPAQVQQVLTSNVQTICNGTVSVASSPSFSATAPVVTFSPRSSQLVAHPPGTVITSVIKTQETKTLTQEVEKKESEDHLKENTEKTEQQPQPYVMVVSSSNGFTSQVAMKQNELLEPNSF
HSF1, sequence (Q00613 whole entry): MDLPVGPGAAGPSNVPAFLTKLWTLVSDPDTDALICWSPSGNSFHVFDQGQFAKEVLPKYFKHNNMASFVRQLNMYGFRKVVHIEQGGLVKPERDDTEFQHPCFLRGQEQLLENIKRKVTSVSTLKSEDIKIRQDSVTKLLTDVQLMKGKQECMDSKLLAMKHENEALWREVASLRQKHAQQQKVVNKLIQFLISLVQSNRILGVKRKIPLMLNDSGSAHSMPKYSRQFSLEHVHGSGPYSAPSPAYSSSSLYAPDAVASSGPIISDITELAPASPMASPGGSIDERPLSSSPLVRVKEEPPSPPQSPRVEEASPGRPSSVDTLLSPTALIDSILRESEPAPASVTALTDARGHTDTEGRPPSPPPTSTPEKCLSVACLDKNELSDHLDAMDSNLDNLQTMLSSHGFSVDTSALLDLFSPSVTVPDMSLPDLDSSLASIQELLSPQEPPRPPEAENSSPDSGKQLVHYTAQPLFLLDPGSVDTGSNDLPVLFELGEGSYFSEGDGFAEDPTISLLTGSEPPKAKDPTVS
ETV5, sequence (P41161 whole entry): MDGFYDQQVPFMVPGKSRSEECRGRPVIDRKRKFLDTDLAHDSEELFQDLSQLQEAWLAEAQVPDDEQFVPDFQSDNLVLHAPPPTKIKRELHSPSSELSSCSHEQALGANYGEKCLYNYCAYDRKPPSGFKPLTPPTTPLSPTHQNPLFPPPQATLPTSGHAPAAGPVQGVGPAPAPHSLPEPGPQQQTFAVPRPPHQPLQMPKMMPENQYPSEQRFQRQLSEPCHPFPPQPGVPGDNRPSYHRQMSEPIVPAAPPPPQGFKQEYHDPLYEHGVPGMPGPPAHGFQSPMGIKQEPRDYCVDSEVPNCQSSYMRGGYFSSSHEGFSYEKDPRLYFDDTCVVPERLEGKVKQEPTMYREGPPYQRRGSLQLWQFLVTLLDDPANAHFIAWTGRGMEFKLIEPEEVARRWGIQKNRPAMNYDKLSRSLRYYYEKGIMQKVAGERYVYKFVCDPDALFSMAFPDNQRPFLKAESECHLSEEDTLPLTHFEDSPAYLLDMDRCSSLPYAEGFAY

Take ACGACG: the binding signal in experiment [1] was 1.15 fold enrichment (6-mer frequency, TF over GST control); in experiment [2], 1.15 fold enrichment (6-mer frequency, TF over GST control); in experiment [3], 1.22 fold enrichment (6-mer frequency, TF over GST control); in experiment [4] it was 1.1 fold enrichment (6-mer frequency, TF over GST control); in experiment [5], 1.09 fold enrichment (6-mer frequency, TF over GST control); in experiment [6], 1.1 fold enrichment (6-mer frequency, TF over GST control). The binding signal in experiment [7] was 1.11 fold enrichment (6-mer frequency, TF over GST control); in [8], 1.15 fold enrichment (6-mer frequency, TF over GST control); in experiment [9] it was 1.17 fold enrichment (6-mer frequency, TF over GST control); in experiment [10], 1.18 fold enrichment (6-mer frequency, TF over GST control); in [11], 1.02 fold enrichment (6-mer frequency, TF over GST control); in [12], 1.05 fold enrichment (6-mer frequency, TF over GST control). Further, the binding signal was 1.2 fold enrichment (6-mer frequency, TF over GST control) in [13]; 1.17 fold enrichment (6-mer frequency, TF over GST control) in experiment [14]; 1.16 fold enrichment (6-mer frequency, TF over GST control) in [15]; 1.17 fold enrichment (6-mer frequency, TF over GST control) in [16]; 1.01 fold enrichment (6-mer frequency, TF over GST control) in [17].

The values are drawn from paper PMC7862700, “An all-to-all approach to the identification of sequence-specific readers for epigenetic DNA modifications on cytosine”.
